Source: PubChem BioAssay (The Scripps Research Institute Molecular Screening Center)
This is a sample that favours compounds with a hit; in the whole collection about 3.5% have one here.
GPR151 activ: activators of human GPR151 | AID 1508602 | activation, % at 11.2 µM | hit rate 1% among 650,000 | PathHunter beta-arrestin GPR151 cells, luminescence; in the data active = activation above about 4.9%;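 note: 0% = median of compound wells and 100% = cells with positive control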
MITF primary: blocks human microphthalmia-associated transcription factor; O75030; AlphaScreen MITF homodimerization, bead proximity signal; inhibition, % at 2.6 µM; hit rate 0.91% among 650,000; AID 1259374; in the data active = inhibition above about 50%;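 note: 0% = vehicle wells with protein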
Target sequence (O75030 whole entry, looked up): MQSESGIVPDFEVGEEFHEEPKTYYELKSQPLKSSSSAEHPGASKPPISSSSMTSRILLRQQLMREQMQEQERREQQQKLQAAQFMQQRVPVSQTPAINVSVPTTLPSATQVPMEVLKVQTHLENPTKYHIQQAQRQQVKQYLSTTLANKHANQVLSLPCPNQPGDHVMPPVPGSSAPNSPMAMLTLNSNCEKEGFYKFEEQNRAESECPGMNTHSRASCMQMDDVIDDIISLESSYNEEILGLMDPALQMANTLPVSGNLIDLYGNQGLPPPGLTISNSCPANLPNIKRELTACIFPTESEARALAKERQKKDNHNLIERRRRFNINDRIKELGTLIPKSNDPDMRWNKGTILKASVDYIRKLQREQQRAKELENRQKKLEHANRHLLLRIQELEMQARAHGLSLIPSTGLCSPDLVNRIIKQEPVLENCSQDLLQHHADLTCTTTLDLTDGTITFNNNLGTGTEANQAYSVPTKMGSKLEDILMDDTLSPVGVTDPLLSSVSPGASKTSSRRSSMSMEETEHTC
TEAD-YAP block: TEAD-YAP interaction inhibition; HEK-TIYL cells, TEAD-Gal4/YAP UAS-luciferase luminescence; inhibition, % at 9.12 µM; hit rate 1.4% among 640,000; AID 1259422; in the data active = inhibition above about 32%;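 note: 0% = median of test compound wells and 100% = reference inhibitor wells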
FBW7 activator: activators of human E3 ligase FBW7; Q969H0; hit rate 0.13% among 650,000; normalized activity (activation), % at 26.1 µM; AlphaScreen FBW7–phospho-cyclin E peptide binding, activator screen; AID 1259310; in the data active = normalized activity above about 1.9%;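 note: purified mutant Fbw7 with reduced substrate affinity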
MITF inh conf: confirmation of human MITF inhibitors; shares compounds with MITF primary; AlphaScreen MITF homodimerization, biotin/His-MITF beads; inhibition, % at 2.6 µM; hit rate 16% among 4,700;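 active = inhibition above a cutoff derived from the DMSO control wells, cut at about 28% in these data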;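 note: 0% = MITF dimer wells with DMSO only; inhibitors lower the bead chemiluminescence by keeping MITF from dimerizing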
AlphaScreen intf2: AlphaScreen optical interference, counter-screen | hit rate 7.6% among 4,700 | LysRS AlphaScreen counterscreen, signal interference, triplicate | inhibition, % at 2.6 µM | shares compounds with MITF primary;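 active = inhibition above a cutoff derived from the DMSO control wells, cut at about 30% in these data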
Numbers without * were called inactive; nt = no result given.

SMILES	GPR151 activ	MITF primary	TEAD-YAP block	FBW7 activator	MITF inh conf	AlphaScreen intf2
Nc1cccc(Oc2ccc3c(c2)C(=O)N(c2cccc(N)c2)C3=O)c1	2.6	-0.7	-2.5	-0.2	nt	nt
c1cc2c(cc1Cc1nn[nH]n1)OCO2	1.4	66.2*	1.2	-0.2	4.2	-1.8
Nc1nonc1-n1nnc(C(=O)O)c1CSc1ccccc1	1.4	4.5	-2.5	0.0	nt	nt
COc1ccc(-c2ccc(S(=O)(=O)N3CCOCC3)cc2)cc1	-0.4	10.7	-0.8	0.0	nt	nt
COc1ccc(NC(=O)c2ccc(N3C(=O)C4C5C=CC(C5)C4C3=O)cc2)cc1 (stereo not given)	1.0	25.9	-2.6	1.1	nt	nt
COc1cccc(CNCC(=O)Nc2ccc(N3CCCCCC3)cc2)c1	-0.9	53.3*	2.2	-0.3	10.4	24.0
CCc1nnc(NS(=O)(=O)c2ccc(NC(=O)COc3ccccc3)cc2)s1	0.1	65.4*	4.3	-0.1	-3.5	-3.0
O=C1CCCN1CCn1cnc2c(NCc3nc4ccccc4[nH]3)nc(Nc3ccccc3)nc21	-1.0	52.1*	10.3	0.2	1.0	7.8
COc1cccc(/C=N\NC(=O)c2ccc(C)nc2)c1	-1.9	17.5	-10.4	0.1	nt	nt
Cn1ncc(-c2ccnc(Nc3ccc(N4CCOCC4)cc3)c2)c1Nc1ccccc1	2.0	-3.6	19.9	-0.7	nt	nt
CCN(CC)C(=O)C1CCCN(c2nc(NCCc3ccc(OC)cc3)c3ncn(CCN4CCCC4=O)c3n2)C1 (stereo not given)	-0.6	-7.6	16.7	-0.1	nt	nt
CCCOC(=O)c1c(NC(=O)/C=C/C(=O)O)sc2c1CCCCC2	4.0	-1.7	20.3	-0.3	nt	nt
c1ccc(CCCN2CCN(Cc3cccnc3)CC2)cc1	-2.3	83.4*	-1.9	0.1	18.8	19.4
CCc1ccc(C2CC(=O)NC(SCC(=O)OC(C)C)=C2C#N)cc1 (stereo not given)	1.1	12.9	3.1	0.1	nt	nt
Cc1ccnc2nc(C(=O)Nc3nc(-c4ccccn4)cs3)nn12	0.1	65.4*	1.3	-0.8	58.8*	79.1*
c1cc(CN2CCN(C3CCCC3)CC2)ccn1	-1.4	78.5*	3.7	0.5	6.8	14.1
COCCCNCCOc1ccc(OCc2ccccc2)cc1	-2.4	46.5	-22.0	0.4	nt	nt
COc1cc(OC)c(OC)cc1CN1CCN(CC2CC=CCC2)CC1 (stereo not given)	0.5	50.6*	2.1	0.0	-1.7	-0.3
O=C(O)/C=C/C(=O)Nc1ccc(SC(F)F)cc1	-0.8	55.9*	1.3	-0.1	-0.1	-10.1
COc1ccc(C)cc1S(=O)(=O)NC1CCCCC1C (stereo not given)	1.7	-4.7	-6.4	0.0	nt	nt
c1ccc(N2CCN(C3CCN(Cc4ccccn4)CC3)CC2)cc1	0.7	53.8*	-2.6	0.1	4.3	6.7
CN1/C(=C/C=C(C#N)C#N)C=Cc2ccccc21	-0.2	9.1	-8.9	-0.2	nt	nt
CCc1ccc(CN2CCN(Cc3ccco3)CC2)cc1	0.5	71.0*	-5.4	-0.3	11.7	20.6
CCN(CC)C(=O)C1CCCN(c2ccc(-n3cc(CC(=O)Nc4cc(OC)c(OC)c(OC)c4)c4ccccc43)nn2)C1 (stereo not given)	1.2	8.5	7.0	0.1	nt	nt
O=C(/C=C/c1cccs1)N1CCN(c2ncccn2)CC1	0.6	-2.1	-46.9	0.0	nt	nt
SMILES	GPR151 activ	MITF primary	TEAD-YAP block	FBW7 activator	MITF inh conf	AlphaScreen intf2
COc1ccc(/C=C(\C#N)C(=O)Oc2ccc([N+](=O)[O-])c3cccnc23)cc1	-0.9	53.6*	12.0	-1.9	51.4*	99.2*
Cc1cccc(-n2c(CNC(=O)COc3ccccc3)nnc2SCC(=O)N2N=C(c3cccs3)CC2c2ccc(F)cc2)c1 (stereo not given)	1.4	3.5	-2.1	-0.1	nt	nt
CCCCc1nc2ccccc2c(NC(=O)CN2CCN(C(=O)c3ccco3)CC2)c1CCC	-2.3	65.4*	-3.9	0.1	-5.0	12.4
CC(=O)Nc1ncc(CN2CCCCC2)s1	-1.1	-2.8	19.7	0.0	nt	nt
CC(C)n1nnnc1C(c1ccc(N(C)C)cc1)N1CCN(C2CCCC2)CC1 (stereo not given)	-0.5	-1.8	-5.0	-0.2	nt	nt
COc1cccc(NC(=O)c2ccc(NC(=O)C(C)(C)C)cc2)c1	-2.1	2.6	-46.2	0.0	nt	nt
Cc1cc(NC(=O)CN2CCCCC2)c2ccccc2n1	1.0	50.7*	3.7	-0.2	20.9	-7.7
O=C1CCC(CCNCCOc2ccc(F)cc2)N1Cc1cccc(Cl)c1 (stereo not given)	-0.5	70.9*	-2.8	-0.1	0.6	3.0
CC(C)(C)c1ccc(C(=O)OCC(=O)Nc2sccc2C(N)=O)cc1	2.8	4.8	3.4	-0.2	nt	nt
CCN(Cc1ccncc1)C(=O)Cn1nnnc1CN1CCCCCC1	0.0	10.4	-3.4	0.3	nt	nt
COc1cccc(-c2noc(COc3ccccc3)n2)c1	-2.2	11.6	-23.5	0.3	nt	nt
